D2 ag-1: activates the human D2 dopamine receptor; AID 624465; activation, % (no concentration beside the values); DiscoveRx PathHunter D2 beta-arrestin, luminescence, 90 min; 100% = 57 uM dopamine signal; 360,000 tested, 0.084% active; in the data active means activation above about 40%; inconclusive means between about 15% and that limit
Target sequence (P14416 whole entry, looked up): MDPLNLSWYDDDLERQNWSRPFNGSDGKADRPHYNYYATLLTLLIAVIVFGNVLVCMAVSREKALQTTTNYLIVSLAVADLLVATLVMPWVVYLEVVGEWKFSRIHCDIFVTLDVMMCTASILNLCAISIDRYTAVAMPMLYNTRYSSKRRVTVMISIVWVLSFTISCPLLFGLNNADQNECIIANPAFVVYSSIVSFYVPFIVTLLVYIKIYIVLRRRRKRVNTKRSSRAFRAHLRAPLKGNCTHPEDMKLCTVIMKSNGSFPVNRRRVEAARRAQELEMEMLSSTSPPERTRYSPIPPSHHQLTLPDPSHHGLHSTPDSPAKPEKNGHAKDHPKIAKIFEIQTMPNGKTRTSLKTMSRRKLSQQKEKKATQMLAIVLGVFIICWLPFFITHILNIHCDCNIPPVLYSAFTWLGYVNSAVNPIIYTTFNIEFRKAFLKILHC
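Agonist mode: compounds alone added to overnight-plated D2 PathHunter cells for 90 min at 37 C, with 57 uM final dopamine (EC100) defining full response. Beta-arrestin recruitment detected by chemiluminescent reagent, read after 1 h at ambient temperature.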
D2 antagonist: antagonists of human D2 dopamine receptor. HEK293 TREx D2 cells, calcium flux, dopamine EC80. inhibition, % at 10 µM. 340,000 tested, 2% active. P14416; in the data active means inhibition above about 30%; inactive means below that, where a call was filed
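Compounds are added to dye-loaded, induced HEK293 T-REx cells coupled to calcium release via D2; after a 3 min kinetic read an EC80 dopamine stimulus is given and fluorescence is recorded for 3 more min.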
D2 ag-2: D2 dopamine receptor (human) agonism | 340,000 tested, 0.53% active | activation, % at 2 µM | P14416 | HEK293 T-REx D2 cells, calcium flux agonist mode;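 active means activation over 3 SD above normal in the single-dose calcium agonist read, cut at about 30% in these data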
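Tetracycline-induced HEK293 T-REx cells with force-coupled D2 receptor, plated overnight at 30 C, loaded with no-wash calcium dye. After a 10 s baseline, compound was pin-added and calcium flux read kinetically for 180 s; calcium rises flagged agonists.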
D2 PAM-1: D2 dopamine receptor (human) potentiation; P14416; HEK293 T-REx D2, calcium flux, EC20 dopamine potentiation; potentiation, % at 10 µM; 340,000 tested, 0.34% active; AID 485347;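 active means potentiation over 3 SD above the plate norm, cut at about 30% in these data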
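Primary screen. Calcium kinetics in induced HEK293 T-REx D2 cells: compound pre-addition 180 s, EC20 dopamine, 180 s more.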
D2 PAM-2: potentiates the human D2 dopamine receptor allosterically; P14416; DiscoveRx D2 beta-arrestin cells, luminescence, 90 min; 100% = 57 uM dopamine signal; potentiation, % (test concentration not listed); 360,000 tested, 0.23% active; in the data active means potentiation above about 50%; inconclusive means mostly about 30% to 49%
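PathHunter D2 cells, attached overnight at 37 deg C, received compound in DMSO plus dopamine at EC20 (50 nM final) for 90 min at 37 deg C. Beta-arrestin recruitment was read as luminescence after 1 h with detection reagent at ambient temperature.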
A number is an active result; – = inactive; ? = inconclusive; · = not tested or not shown. Only some compounds are listed: those with a hit (about 2.4% of all), similar ones and a draw of the others.

SMILES | D2 ag-1 | D2 antagonist | D2 ag-2 | D2 PAM-1 | D2 PAM-2
O=C(c1cccs1)N1CCN=C1SCc1ccc(Cl)cc1 | – | – | – | – | –
Cc1ccc2[nH]c3c(N4CCN(Cc5ccc6c(c5)OCO6)CC4)ncnc3c2c1 | · | · | · | – | ·
Cc1ccc(N(C(=O)c2snc(C(N)=O)c2N)C(C(=O)NCC2CCCO2)c2ccc(C)o2)c(C)c1 (configuration not stated) | – | – | – | – | –
O=C(CSc1nnc(-c2ccccc2)n1-c1ccc(Cl)cc1)N/N=C/c1ccccc1C(=O)O | – | – | – | – | –
Cc1cc(C)cc(-n2ccn(CC(=O)Nc3ccccc3F)c(=O)c2=O)c1 | · | · | – | – | ·
CC1Sc2ccc(S(=O)(=O)CCC(=O)Nc3ccc(C(C)C)cc3)cc2NC1=O (configuration not stated) | – | 52 | – | – | –
Cc1cc(C)cc(NC(=O)CCC(=O)Nc2nnc(C(C)C)s2)c1 | – | 33.2 | – | – | –
CCN1C(=O)c2ccccc2S(=O)c2ccc(C(=O)N3CCCCCC3)cc21 (configuration not stated) | – | 32 | – | – | –
CN(CCOc1ccc(Cl)cc1)C(=O)c1ccc(S(=O)(=O)N2CCOCC2)cc1 | – | – | – | – | –
COc1ccccc1CCNC(=O)Cn1ccc2cc(S(=O)(=O)N3CCC(C)CC3)ccc21 | – | – | – | 34.4 | –
COc1cc(-c2noc(-c3ccc(NCCc4ccccc4)c([N+](=O)[O-])c3)n2)cc(OC)c1OC | · | · | – | – | ·
CCOc1ccccc1/C=N/NC(=O)C[n+]1ccccc1 | – | 33 | – | – | –
CC1(C(=O)Nc2cccc(Oc3ccccc3)c2)CCN1Cc1ccccc1OC(F)F (configuration not stated) | – | · | · | · | –
CCOC(=O)C1=C(C)N(CCCCCC(=O)O)C(=O)NC1c1cccc([N+](=O)[O-])c1 (configuration not stated) | – | – | – | – | –
COc1ccc(N2CCN(c3nc(Nc4ccc(F)cc4)nc(OC)n3)CC2)cc1 | · | – | – | 33 | ·
O=C(CSc1nnc(-c2ccco2)n1-c1ccccc1)N1CCN(C(=O)c2ccco2)CC1 | – | 65 | – | · | –
Cc1ccc(CNC(=O)c2c(C)oc3nc(C)nc(N4CCOCC4)c23)cc1 | · | · | – | – | ·
CCN(c1ccccc1C)S(=O)(=O)c1cc2c3c(c1)CCC(=O)N3CCC2 | – | – | – | 41 | –
O=C(OC(c1ccccc1)c1nccc2ccccc12)c1cc([N+](=O)[O-])cc([N+](=O)[O-])c1 (configuration not stated) | ? | – | – | – | 81
O=C1c2cccnc2-c2ncccc21 | – | · | · | · | –
CCC(=O)Nc1cccc(NC(=O)c2ccccc2Cl)c1 | – | – | – | · | –
Cc1cc(NC(=O)Nc2ccc(F)cc2F)n(C)n1 | – | – | – | – | –
COc1ccc(N2CCN(c3ccc4nnc(CCC(=O)Nc5ccc(C)cc5)n4n3)CC2)cc1 | – | 34 | – | – | –
CN(c1ccccc1)S(=O)(=O)c1cc(C(=O)Nc2ccccc2N2CCOCC2)ccc1Cl | – | · | · | · | –
CC1CCN(C(=O)CCc2ccc(Oc3cc([N+](=O)[O-])cc([N+](=O)[O-])c3)cc2)CC1 | ? | · | · | · | 84
SMILES | D2 ag-1 | D2 antagonist | D2 ag-2 | D2 PAM-1 | D2 PAM-2
COc1ccc(-c2noc(CSc3nnc(-c4ccncc4)n3-c3ccc(C)cc3)n2)cc1 | · | · | – | – | ·
CCc1ccccc1NC(=O)NC1CCCCC1 | – | · | · | · | –
CCCc1cc(C(=O)Nc2ccc(F)c(Cl)c2)no1 | – | 35 | – | – | –
COc1cccc(-c2onc3ccc(C4(C)OCCO4)cc23)c1 | ? | – | – | – | –
CCOc1ccccc1NC(=O)c1nnn(CC(=O)Nc2ccc(OC)c(OC)c2)c1N | · | · | – | – | ·
COc1cc(C2CC(=O)Oc3c(C(CCN4CCCC(C)C4)c4ccc(N(C)C)cc4)c(OC)cc(OC)c32)cc(OC)c1OC (configuration not stated) | – | 44 | – | – | –
